RECQ1 inh-1: RECQ1 (human) helicase inhibition; Potency, µM (top dose mostly 57.3 µM), inactives show at the highest dose activity, negative = inhibition, most hits filed as inhibitors; actives 0.54% (n = 240,000); P46063; RECQ1 DNA unwinding, red fluorescence kinetic read;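 also: plate controls were vehicle for no effect and no enzyme for full effect; nearly all actives have a fitted effect of over 30% in size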
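RECQ1T1 50 nM; forked duplex (20 bp + 30-nt ss tails) 200 nM, ATP 2 mM final; pH 8.0, 2 mM MgCl2, 2.5 ug/ml poly(dI-dC); 15 min compound preincubation; discontinuous kinetic read over 2 h at RT.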
TR SRC2 fluor cs: counter-screen for TRb-SRC2 inhibitors: fluorescence interference | TRb/SRC2 Texas Red total fluorescence interference | Potency, µM (series often up to 106 µM), without a hit: top-dose fluorescence change, negative = quenching | actives 0.29% (n = 280,000); active = well fitted curve in either direction with a large enough effect; inconclusive = small, poorly fitted or top-dose-only effect
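Human TRβ ligand-binding domain (0.6 uM) and Texas Red SRC2 peptide (20 nM) in Tris buffer with 1 uM T3 and 5% DMSO were incubated with pinned compound for 5 hr at ambient temperature. Total fluorescence was computed as S + 2P (555/632 nm).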
BLM helicase inh: blocks DNA unwinding by human BLM helicase. P54132. recombinant BLM DNA unwinding, fluorescence dequenching. Potency, µM (titrated, usually from 56.1 µM), without a hit: at the top dose activity change, negative = inhibition, actives largely listed as inhibitors. actives 0.2% (n = 350,000);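 also: plate controls were vehicle for no effect and no enzyme for full effect; nearly all actives have a fitted effect of over 35% in size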
Target sequence (P54132 whole entry, looked up): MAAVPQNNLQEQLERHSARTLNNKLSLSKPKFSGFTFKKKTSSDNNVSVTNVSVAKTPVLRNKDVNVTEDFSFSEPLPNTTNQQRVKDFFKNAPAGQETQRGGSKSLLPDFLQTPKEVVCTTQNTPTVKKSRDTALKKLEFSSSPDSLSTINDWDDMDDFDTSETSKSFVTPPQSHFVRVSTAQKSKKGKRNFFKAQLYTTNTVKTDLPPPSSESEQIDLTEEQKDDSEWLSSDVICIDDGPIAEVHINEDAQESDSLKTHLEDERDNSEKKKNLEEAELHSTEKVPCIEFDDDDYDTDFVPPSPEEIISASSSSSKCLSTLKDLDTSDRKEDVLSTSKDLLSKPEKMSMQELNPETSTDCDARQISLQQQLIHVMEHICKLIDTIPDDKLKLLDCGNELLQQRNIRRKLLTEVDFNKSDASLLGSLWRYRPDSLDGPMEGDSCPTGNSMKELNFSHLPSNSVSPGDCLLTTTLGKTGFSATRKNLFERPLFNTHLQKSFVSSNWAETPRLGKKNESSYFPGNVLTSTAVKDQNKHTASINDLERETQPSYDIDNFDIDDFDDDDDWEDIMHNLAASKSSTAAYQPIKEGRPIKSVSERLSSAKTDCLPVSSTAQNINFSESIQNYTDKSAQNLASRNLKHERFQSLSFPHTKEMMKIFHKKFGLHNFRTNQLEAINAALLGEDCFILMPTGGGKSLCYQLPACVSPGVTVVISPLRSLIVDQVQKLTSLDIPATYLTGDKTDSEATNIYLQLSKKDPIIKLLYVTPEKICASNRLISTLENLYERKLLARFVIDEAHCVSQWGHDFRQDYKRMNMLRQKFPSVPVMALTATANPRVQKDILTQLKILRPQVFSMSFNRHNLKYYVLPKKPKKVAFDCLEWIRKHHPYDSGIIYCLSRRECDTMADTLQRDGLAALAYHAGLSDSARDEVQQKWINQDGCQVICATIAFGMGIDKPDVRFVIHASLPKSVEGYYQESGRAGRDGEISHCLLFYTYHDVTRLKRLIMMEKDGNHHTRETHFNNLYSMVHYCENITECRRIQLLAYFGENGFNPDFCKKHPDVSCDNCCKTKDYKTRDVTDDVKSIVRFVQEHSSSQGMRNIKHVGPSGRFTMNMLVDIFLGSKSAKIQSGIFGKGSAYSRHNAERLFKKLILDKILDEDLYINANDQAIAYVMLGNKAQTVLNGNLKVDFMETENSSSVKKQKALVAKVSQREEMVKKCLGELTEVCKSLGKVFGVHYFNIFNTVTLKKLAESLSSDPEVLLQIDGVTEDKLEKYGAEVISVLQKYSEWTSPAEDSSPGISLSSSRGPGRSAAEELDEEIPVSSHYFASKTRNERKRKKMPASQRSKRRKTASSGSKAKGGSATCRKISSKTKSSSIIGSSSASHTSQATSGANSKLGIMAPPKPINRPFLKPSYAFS
TRb SRC2 PPI: inhibitors of human thyroid hormone receptor beta-SRC2 interaction; actives 0.065% (n = 280,000); TRbeta-SRC2 peptide binding, fluorescence polarization; receptor liganded with 1 µM T3; Potency, µM (doses to about 106 µM), for the others: top-dose activity change, negative = inhibition, most hits filed as inhibitors; P10828; AID 1469;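 also: plate controls were bound peptide for no effect and peptide without receptor for full effect; nearly all actives have a fitted effect of over 50% in size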
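Decrease in fluorescence polarization of 20 nM Texas Red SRC2 coactivator peptide flagged inhibition of its binding to 0.6 uM TRb LBD; 1 uM T3 included, incubation 5 hr, ex 555/em 632 nm.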
RECQ1 inh conf: confirmation of human RECQ1 helicase inhibitors; shares compounds with RECQ1 inh-1; RECQ1 helicase DNA unwinding, fluorescence; Potency, µM (top dose mostly 229 µM), for the others: at the top dose activity change, negative = inhibition, usual class: inhibitors; actives 28% (n = 610); AID 2708; also: nearly all actives have a fitted effect of over 45% in size
RECQ1 ADP FP: ADP displacement flagged in RECQ1 inhibitor counter-screen. shares compounds with RECQ1 inh-1. ADP fluorescence polarization displacement counterscreen. Potency, µM (top dose mostly 228 µM), inactives show top-dose activity change, negative = inhibition, hits mostly inhibitors. actives 27% (n = 530). AID 2711; also: nearly all actives have a fitted effect of over 45% in size
RECQ1 inh-2: confirmation of human RECQ1 helicase inhibitors. Potency, µM (top dose mostly 119 µM), without a hit: at the top dose activity, negative = inhibition, hits mostly inhibitors. recombinant RECQ1 DNA unwinding, red fluorescence. shares compounds with RECQ1 inh-1. actives 15% (n = 1,100); also: nearly all actives have a fitted effect of over 50% in size
* hit, by the source's call; i = inactive; u = inconclusive; x = not tested or not shown; [ ] = remark or other dose. The list is not random: actives were taken first. Their share in the collection is about 0.64%. Unless noted, calls follow the shape of the dose curve; as a rule, active = well fitted curve in the direction sought with a large enough effect; inconclusive = small, poorly fitted or top-dose-only effect, or another doubt; inactive = no such curve, though single readings can be large; an effect the other way counts as inactive or inconclusive. Unless noted, % is scaled to controls: 0 for no effect and ±100 for the full control effect; potency is read from the fitted curve at half-maximal effect.

SMILES	RECQ1 inh-1	TR SRC2 fluor cs	BLM helicase inh	TRb SRC2 PPI	RECQ1 inh-2	others
O=C1S/C(=C\c2cccs2)C(=O)N1c1ccc(O)cc1	x	x	-8.8%	x	x
COc1ccc(C2=Nn3c(nnc3-c3ccccc3O)SC2)cc1OC	-6.7%	-0.3%	-10.6%	0.5%	x
O=C(c1ccc(OCCN2CCCCC2)cc1)c1c(-c2ccc(O)cc2)sc2cc(O)ccc12	u	-4.3%	-4.1%	0.6%	-6.9%
Cc1cc(C)cc(C(=O)NCC(=O)OCC(=O)N2c3ccccc3NC(=O)C2(C)C)c1	u	1.6%	-25.4%	0.7%	-22.6%
N#C/C(=C\c1ccc(N2CCOCC2)c([N+](=O)[O-])c1)c1nc2ccccc2[nH]1	10.0%	-5.2%	-19.1%	-20.9%	x
O=C(N/C=C/c1ccco1)NCc1ccccc1	u	-3.1%	-9.5%	3.9%	-27.0%
Cc1cc(C(=O)CSc2nnc(-c3ccccc3)o2)c(C)n1CC1COc2ccccc2O1 (centres undefined)	-9.0%	-3.3%	-0.6%	-4.0%	x
CC(=O)c1ccc2c(c1)C1C=CCC1C(c1ccncc1)N2 (centres undefined)	u	-5.2%	-28.7%	4.8%	36.4%
CN1/C(=C\C=C2/SC(=S)N(CC(=O)O)C2=O)C(C)(C)c2ccccc21	25.1µM*	44.7µM*[fluorescent]	14.1µM*	u	x	RECQ1 inh conf=39.8µM*;RECQ1 ADP FP=3.16µM*
COc1cc2cc3c4c(cc(OC)c(OC)c4c2cc1OC)CCN3C	11.2µM*	-5.6%	3.98µM*	u	x	RECQ1 inh conf=u;RECQ1 ADP FP=69.4%
C=CCn1c(SCCC(=O)O)nnc1-c1cccs1	-1.9%	-1.9%	6.0%	-4.7%	x
COc1ccc(CCNc2ncnc3c2[nH]c2cc(OC)c(OC)cc23)cc1OC	14.1µM*	-9.3%	-13.7%	12.1%	u	RECQ1 inh conf=u;RECQ1 ADP FP=-23.5%[91.9 µM]
COc1ccc(NC(=O)c2ccc(CNS(=O)(=O)c3cccc(OC)c3)cc2)cc1	35.5µM*	-2.4%	-3.6%	2.7%	0.3%
COc1c(C(O)CC(C)C)ccc2c1C(=O)OCc1cc(C)cc(O)c1O2 (centres undefined)	-18.1%	-2.2%	-10.4%	5.4%	x
Fc1ccc(Nc2ncnc3ccc(-c4ccoc4)cc23)cc1	i	x	-1.4%	x	x
COCCCNC(=O)CSc1nc2c(sc3ccccc32)c(=O)n1CCc1ccc(OC)c(OC)c1	x	0.8%	-5.1%	-0.5%	x
O=C(Nc1nc2cc3c(cc2s1)OCCO3)c1ccncc1	13.6%	-1.9%	4.7%	4.0%	x
Nc1ccc(C(=O)OCC(=O)N2c3ccccc3Sc3ccccc32)cc1[N+](=O)[O-]	28.2µM*	-1.3%	-11.2%	1.5%	-9.7%
COc1ccc(CCn2c(O)cc3nn(-c4nc5ccccc5s4)c(=O)c-3c2C)cc1	25.1µM*	22.4µM*[quencher]	-26.6%	u	-14.7%	RECQ1 inh conf=20.3%[114 µM];RECQ1 ADP FP=-3.3%[91.9 µM]
COc1ccc(NC(=O)c2ccc(OCc3c(C)noc3C)c(OC)c2)cn1	-3.6%	-1.7%	-0.5%	-1.7%	x	RECQ1 inh conf=-14.0%;RECQ1 ADP FP=112µM*
C(=C\c1ccco1)/c1ccc2ccccc2n1	8.91µM*	-8.1%	u	-2.7%	-0.6%	RECQ1 inh conf=u;RECQ1 ADP FP=44.7µM*
CCOc1ccc(C2c3c(-c4ccc(C)cc4)n[nH]c3C(=O)N2c2ccc(Cl)cc2)cc1 (centres undefined)	x	0.2%	-14.4%	5.2%	x
Cc1ccc(C(=O)OCC(=O)NCc2ccco2)s1	12.6µM*	1.9%	u	-12.2%	u	RECQ1 inh conf=u;RECQ1 ADP FP=-14.4%[91.9 µM]
COc1ccc(CNC(=O)COC(=O)c2ccccc2C(=O)c2ccccc2)cc1	-2.4%	-1.5%	0.8%	-10.2%	x
COc1ccc(C(=O)Nc2ccc(S(=O)(=O)N3CCCC3)cc2)cc1	i	0.1%	-4.1%	1.5%	x
SMILES	RECQ1 inh-1	TR SRC2 fluor cs	BLM helicase inh	TRb SRC2 PPI	RECQ1 inh-2	others
Cc1nc(/N=C(\N)NC(=O)c2ccccc2)nc2ccccc12	-9.0%	-3.4%	3.1%	-15.5%	x
COCCn1c(N)c(C(=O)NCC2CCCO2)c2nc3ccccc3nc21 (centres undefined)	u	-3.5%	u	u	-9.6%
O=C(O)CC1Sc2ccccc2NC1=O (centres undefined)	i	2.4%	2.9%	-12.0%	x
N=C1SC(c2ccccc2)C(=O)N1c1ncc(Cc2ccccc2Cl)s1 (centres undefined)	25.1µM*	-4.9%	-16.0%	-1.2%	u
COCCn1c(N)c(C(=O)NCc2cccs2)c2nc3ccccc3nc21	u	-4.9%	-12.9%	u	-16.3%
CC(C)N1CCN(c2ccc(C(=O)c3c(-c4ccc(O)cc4)sc4cc(O)ccc34)cc2)CC1	-21.5%	-3.8%	-1.7%	6.5%	x
Cc1ccc(-c2c(C3C4C=CCCC4(C)C(=O)N3Cc3ccccc3)ccc3ccccc23)cc1 (centres undefined)	i	-1.0%	-13.5%	0.4%	x
Cc1ccc(C)c(NC(=O)c2nc(S(C)(=O)=O)ncc2N(Cc2ccc(C(C)(C)C)cc2)Cc2ccco2)c1	x	7.5%	-11.6%	0.5%	x
O=c1nc(/C=C/c2cccn2-c2ccc([N+](=O)[O-])cc2)cc(C(F)(F)F)[nH]1	35.5µM*	-7.6%	-27.5%	3.4%	u
c1ccc(-c2noc(CCC3CCCC3)n2)cc1	21.9%	-0.5%	0.5%	-0.9%	x
Cc1cc(C(=O)CSc2nnc(-c3ccco3)o2)c(C)n1CC1COc2ccccc2O1 (centres undefined)	31.6µM*	u	-9.0%	8.0%	-10.1%
CCN1CCN(C(=O)c2sc3ncnc(N4CCc5ccccc5C4)c3c2C)CC1	28.2µM*	-0.4%	-1.1%	2.7%	-14.2%
COc1ccccc1-n1c(SCC(=O)Nc2ccc(C)cc2)nc(O)cc1=O	-3.3%	-3.5%	0.4%	1.2%	x
CCOC(=O)N1CCN(Cc2nc3cc([N+](=O)[O-])ccc3n2C(C)C)CC1	x	1.1%	-1.3%	-7.9%	x
Cc1ccc2oc(C(=O)N(Cc3cccc(F)c3)C3CCS(=O)(=O)C3)c(C)c2c1 (centres undefined)	x	-5.3%	-6.4%	-4.2%	x
Cc1nc2c(ccc3nc(NC(=O)C(c4ccccc4)c4ccccc4)sc32)s1	25.1µM*	-1.1%	-10.0%	10.5%	-22.4%
COc1ccc(OC)c(-n2c(N)c(C(=O)NCC3CCCO3)c3nc4ccccc4nc32)c1 (centres undefined)	-1.0%	-0.9%	-5.1%	-0.3%	x
C=Cc1ccc(P(c2ccccc2)c2ccccc2)cc1	x	3.2%[201 µM]	x	11.3%[201 µM]	x
CC(=O)N(C)/C=C1\Sc2ccccc2C1=O	u	9.1%	-1.9%	8.0%	-14.6%
COc1ccc(-n2cccc2/C=C2\C(=N)N3N=C(c4ccco4)SC3=NC2=O)cc1	u	u	12.6µM*	u	7.08µM*
